Molecules are shown by their SMILES. In all, about 330,000 compounds went through this assay and about 1,900 (0.58%) were called active. Roughly 4% stayed inconclusive and do not appear here. Cut-off read from the data, not from the text of the source: inconclusive = inhibition above about 70% without an active follow-up result; inactive = below that. These entries were drawn from the full list. Results with a measured potency or affinity are listed apart.

This assay can be described thus: M. tuberculosis growth inhibition, HTS (AID 449762).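 Note: bacterial growth assessed after seven days of incubation.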 Particulars: M. tuberculosis H37Rv growth inhibition, 7H9 media; at 25 µM; active compounds read high.
For `O=C(Nc1ccc(OC(F)F)c(Cl)c1)Nc1ccc2c(c1)OCO2`, the inhibition was 5.38% (inactive).

In the case of `Cc1cc(OC(F)F)ccc1NC(=O)Nc1ccc([N+](=O)[O-])cc1`, the inhibition is 17.3% (inactive).

With `Cc1ncc([N+](=O)[O-])n1CC(=O)NC1CCCCCC1`, the inhibition is 0.9% (inactive).

`O=C(Cc1ccc([N+](=O)[O-])cc1)OCc1c(F)cccc1Cl`: the inhibition is 7.51% (inactive).

Regarding `CC(C)N(Cc1ccccc1)CC(O)COc1ccc(S(=O)(=O)N2CCOCC2)cc1Cl` (centres undefined), the inhibition was 1.09% (inactive).

As to `O=c1cc(-c2ccccc2O)nc(-c2ccccc2)[nH]1`, the inhibition is 15.5% (inactive).

Regarding `Cc1nn(-c2ccc(F)cc2)c(Cl)c1/C=C(\CC(=O)O)c1nc2ccccc2s1`, the inhibition was -5.29% (inactive).

In the case of `Cc1cc(C)c(C(=O)COC(=O)[C@H](C)Nc2ccc(C(F)(F)F)cc2[N+](=O)[O-])c(C)c1`, the inhibition was -3.25% (inactive).

As for `COc1ccc(C(=O)COC(=O)[C@H](C)Nc2ccc(C(F)(F)F)cc2[N+](=O)[O-])c(OC)c1`, the inhibition is 11.7% (inactive).

For the compound `CCOC(=O)CSc1cc(C)c(C#N)c2nc3ccccc3n12`, the inhibition is 9.77% (inactive).

Take `Cc1cccc(NC(=O)CSc2cc(C)c(C#N)c3nc4ccccc4n23)c1`: the inhibition is -1.23% (inactive).

On to `COC(=O)C1=CO[C@@H](O[C@@H]2O[C@H](CO)[C@@H](O)[C@H](O)[C@H]2O)C2C1CC(O)O[C@H]2C` (some centres undefined), for which the inhibition is -0.01% (inactive).

As to `COc1ccccc1-c1nnn(C/C(N)=N/O)n1`, the inhibition was -5.65% (inactive).

As for `Cc1cc(C)c(NC(=O)CSc2nccn2C)c(C)c1`, the inhibition was 5.06% (inactive).

As for `COc1ccc(CNC(=O)c2sc3nc4c(c(C(F)(F)F)c3c2N)CCC4)cc1OC`, the inhibition is 38.5% (inactive).

Consider `COc1ccc(CNC(=O)c2sc3nc4c(c(C(F)(F)F)c3c2N)CCC4)cc1`, for which the inhibition is 0.35% (inactive).

For the compound `CC(=O)NCCNC(=O)C1CCC(CNc2nc(=S)[nH]c3ccccc23)CC1` (centres undefined), the inhibition was -6.34% (inactive).

As for `CC(C)(C)c1ccc(OCCNC(=O)c2ncn[nH]2)cc1`, the inhibition is 31.8% (inactive).

With `CCOc1cccc(/C=N/NC(=S)Nc2ccccc2[N+](=O)[O-])c1O`, the inhibition was 0.56% (inactive).

On to `COc1cccc(C=Nc2cc(C)cc(C)c2)c1O`, for which the inhibition was 4.13% (inactive).

`CCOc1cccc(C=NCCc2ccc(OC)c(OC)c2)c1O`: the inhibition was -1.63% (inactive).

For `CCCCNC(=S)N/N=C/c1ccccc1F`, the inhibition is 31.4% (inactive).

As to `Cc1ccc([C@@H]2CC=C(C(=O)O)[C@H](c3ccc(F)cc3)N2S(=O)(=O)c2ccc(C)cc2)cc1`, the inhibition was 7.16% (inactive).

Regarding `O=C(O)C(c1ccccc1)N1CCCC1` (centres undefined), the inhibition is -1.43% (inactive).

As for `Nc1ccccc1Sc1ccccc1[N+](=O)[O-]`, the inhibition is -1.08% (inactive).

For the compound `Nc1ccccc1SC(C[N+](=O)[O-])c1ccccc1` (centres undefined), the inhibition is 10.3% (inactive).

For the compound `Cc1ccc(NC(=O)Cn2c3ccc(F)cc3c3nc4n(c(=O)c32)CCS4)cc1F`, the inhibition was 6.34% (inactive).

With `CC(C)(C)c1csc(NC(=O)c2ccncc2)n1`, the inhibition was 6.43% (inactive).

For the compound `CC(C)(C)c1csc(NC(=O)c2ccccc2O)n1`, the inhibition was 3.48% (inactive).

For `O=C(CN1CCN(c2cccc(Cl)c2)CC1)NC1CCCc2ccccc21` (centres undefined), the inhibition is 11.3% (inactive).

As for `O=C(CN1CCN(c2ccccc2Cl)CC1)NC1CCCc2ccccc21` (centres undefined), the inhibition was 7.47% (inactive).

As for `CN(CCNC(=O)C1CCCN(c2ncnc3c2nc2n3CCCCC2)C1)Cc1ccccc1` (centres undefined), the inhibition is -0.58% (inactive).

As to `CC1CCCN(C(=O)CN2C(=O)NC(C)(c3ccc4ccccc4c3)C2=O)C1` (centres undefined), the inhibition was 3.55% (inactive).

For `C[C@H](CO)N1C[C@H](C)[C@@H](CN(C)Cc2ccc(-c3ccccc3)cc2)Oc2c(NS(=O)(=O)c3ccc(F)cc3)cccc2C1=O`, the inhibition is -1.65% (inactive).

For the compound `C[C@]12CC[C@@H](O)CC1=CC(=O)C1C2CC[C@]2(C)C(=O)CCC12` (some centres undefined), the inhibition is 3.17% (inactive).

Take `C[C@]12CC[C@H](O)CC1=CC(=O)C1C2CC[C@]2(C)C(=O)CCC12` (some centres undefined): the inhibition was -1.13% (inactive).

Turning to `NCCCn1cnc2ccccc21`, the inhibition is 9.6% (inactive).

For `Cc1nonc1OC(C)CNc1ccc([N+](=O)[O-])cc1` (centres undefined), the inhibition was 8.67% (inactive).

`O=[N+]([O-])c1cnn(-c2nc(-c3ccco3)cc(C(F)(F)F)n2)c1`: the inhibition was -2.2% (inactive).

In the case of `CN1CCN(c2nc(-c3ccco3)cc(C(F)(F)F)n2)CC1`, the inhibition is 7.69% (inactive).

As to `CCn1ncc(/C=N/O)c1C`, the inhibition was -7.24% (inactive).

As for `CCOC(=O)C1(CCOc2ccccc2)CCN(Cc2cccc(OC)c2)CC1`, the inhibition is 8.09% (inactive).

On to `CCOC(=O)C1(CCOc2ccccc2)CCN(Cc2cccc(O)c2)CC1`, for which the inhibition is 3.57% (inactive).

Turning to `Cc1ccc(OCC(=O)N(C)CC(=O)Nc2ccc(F)c(F)c2F)cc1`, the inhibition was 4.12% (inactive).

Take `Cc1ccc(S(=O)(=O)N2CCN(C3CC4CCC3C4)CC2)cc1` (centres undefined): the inhibition is -2.36% (inactive).

For the compound `O=C(CCNS(=O)(=O)c1ccccc1)N1CCN(C(c2ccccc2)c2ccccc2)CC1`, the inhibition was 4.06% (inactive).

Regarding `CCOc1ccc(-c2cc(CCCC(=O)NCCCOC)no2)cc1`, the inhibition was -1.18% (inactive).

On to `CCOc1ccc(-c2cc(CCCC(=O)NCCc3ccccc3)no2)cc1`, for which the inhibition is -2.4% (inactive).

For the compound `CCn1c2c(c3cc(OCC(C)C)ccc31)CCCC2=O`, the inhibition was -1.76% (inactive).

Turning to `COc1ccc(NC(=O)CS(=O)(=O)c2cn(CC(=O)N3CCOCC3)c3ccccc23)cc1OC`, the inhibition is -16% (inactive).

In the case of `O=S1(=O)N=C(SCCO)c2ccccc21`, the inhibition was 8.5% (inactive).

`Cc1ccc(SC2=C(Sc3ccc(C)cc3)C(=O)c3ccccc3C2=O)cc1`: the inhibition is -5.39% (inactive).

Consider `COc1cc(C(=O)OCC(=O)Nc2ccccc2C(=O)NC2CC2)c([N+](=O)[O-])cc1OC`, for which the inhibition was -0.465% (inactive).

Regarding `COc1cccc(C2C(C#N)=C(N)OC(C(C)(C)C)=C2C#N)c1` (centres undefined), the inhibition is -2.5% (inactive).

With `COC(=O)c1c(NC(=S)Nc2ccc(C(=O)N3CCOCC3)cc2)sc2c1CCC2`, the inhibition is -7.13% (inactive).

On to `O=C(NCCN1CCCC1)c1ccc(Cn2c(=S)[nH]c3ccc(Br)cc3c2=O)cc1`, for which the inhibition is 64.3% (inactive).

With `CN(C)CCNC(=O)c1ccc2c(=O)n(Cc3ccc(Cl)cc3)c(=S)[nH]c2c1`, the inhibition was 2.11% (inactive).

As for `C/C(=N/NC(=O)c1cc(C)[nH]n1)c1ccncc1`, the inhibition was 0.52% (inactive).

Turning to `CC1CCN(C(=O)C2CCCCN2S(=O)(=O)c2cccc([N+](=O)[O-])c2)CC1` (centres undefined), the inhibition is 0.51% (inactive).

Turning to `COC(=O)c1[nH]c2ccccc2c1NC(=O)C(C)N1CCN(C(=O)c2ccco2)CC1` (centres undefined), the inhibition is -9.02% (inactive).

Consider `CCOC(=O)c1sc(NC(=O)c2cc(-c3ccc(C)cc3)nc3ccccc23)c(C#N)c1C`, for which the inhibition is 1.87% (inactive).

Turning to `COc1cccc(NS(=O)(=O)c2c(C)n(C)c(=O)n(C)c2=O)c1`, the inhibition was -4.03% (inactive).

As for `Cc1ccc(C)c(N2CCN(S(=O)(=O)c3ccc(-c4cc(C)no4)s3)CC2)c1`, the inhibition is 6.24% (inactive).

`Cc1nn(-c2ccc([N+](=O)[O-])cc2)c2c1C(c1ccc(OC(F)F)cc1)N1C(=N2)C(=O)Nc2ccccc21` (centres undefined): the inhibition was 65.4% (inactive).

For `Cc1nn(-c2ccc([N+](=O)[O-])cc2)c2c1C(c1cccc(Br)c1)N1C(=N2)C(=O)Nc2ccccc21` (centres undefined), the inhibition is 15.9% (inactive).

Take `Cc1cc(C(=O)NCC(=O)OCC(=O)Nc2ccc(OC(F)F)cc2)ccc1[N+](=O)[O-]`: the inhibition is -2.28% (inactive).

Consider `CC(C)NC(=O)[C@@H]1CSC2c3ccccc3C(=O)N21` (some centres undefined), for which the inhibition is -1.97% (inactive).

Turning to `O=C(C[C@@H]1C/C=C\CCCC(=O)OC[C@@H]2CCCN2C1=O)N[C@H](CO)Cc1ccccc1`, the inhibition was 7.5% (inactive).

As for `Cc1cc(SCC(=O)NCCN2C(=O)CSC2=O)nc2c(C)cccc12`, the inhibition is 4.1% (inactive).

Regarding `Cc1cccc2c1-c1sc(C(=O)Nc3cccc([N+](=O)[O-])c3C)cc1CO2`, the inhibition was -9.42% (inactive).

For `Cc1cccc(NC(=O)c2cc3c(s2)-c2c(C)cccc2OC3)n1`, the inhibition was 0.14% (inactive).

Consider `Cc1cccc(OCCCC(=O)Nc2nccs2)c1C`, for which the inhibition is 8.02% (inactive).

Take `O=C(c1sccc1-c1ccccc1)N1CCN(S(=O)(=O)c2ccccc2)CC1`: the inhibition was -22.5% (inactive).

For the compound `COCCNc1nc(SCC(=O)N2CCN(c3ccccc3OC)CC2)nc2ccccc12`, the inhibition was -10.5% (inactive).

Turning to `COc1ccc2c3n([n+]([O-])c2c1)CCN=C3c1ccc(C)cc1`, the inhibition is 17% (inactive).

Consider `[O-][n+]1c2ccccc2c2n1CCN=C2c1ccc(Cl)cc1`, for which the inhibition was 0.84% (inactive).

Turning to `O=C(O)c1ccc(Cn2ccc3ccccc32)o1`, the inhibition is 2% (inactive).

Consider `CC(=O)C1=C(C)NC(SCC(N)=O)=C(C#N)C1c1ccco1` (centres undefined), for which the inhibition is -6.56% (inactive).

For the compound `CCOc1ccccc1NC(=O)CSC1=C(C#N)C(c2ccco2)C(C(=O)Nc2nc3ccccc3s2)=C(C)N1` (centres undefined), the inhibition was 49.6% (inactive).

With `CC(=O)C1=C(C)NC(SCC(=O)c2ccc(Cl)cc2)=C(C#N)C1c1ccco1` (centres undefined), the inhibition was 2.1% (inactive).

For `CC1=C(C(=O)Nc2ccccc2)C(c2ccco2)C(C#N)=C(SCC(=O)Nc2cccc(C)c2C)N1` (centres undefined), the inhibition is -1.31% (inactive).

With `CCOc1ccccc1CN1CCN(CC2CC2)CC1CCO` (centres undefined), the inhibition is -1.16% (inactive).

For the compound `COCCCNC(=O)CC(NCCCOC)C(=O)O` (centres undefined), the inhibition was 0.77% (inactive).

For the compound `COC(=O)c1ccc(NS(=O)(=O)N(C)C)cc1`, the inhibition was -1.07% (inactive).

In the case of `Cc1ccc(C(=O)N(CCC2=CCCCC2)c2c(N)n(Cc3ccccc3)c(=O)[nH]c2=O)o1`, the inhibition is 6.47% (inactive).

For the compound `Nc1c(N(CCC2=CCCCC2)C(=O)c2ccco2)c(=O)[nH]c(=O)n1Cc1ccccc1`, the inhibition is 9.03% (inactive).

With `CS(=O)(=O)c1ccc(Cl)c(NC(=O)COC(=O)CCN=C2NS(=O)(=O)c3ccccc32)c1`, the inhibition is -3.06% (inactive).

With `O=C(CCl)NN1C(=O)NC(c2ccccc2)(c2ccccc2)C1=O`, the inhibition was 2.88% (inactive).

For `Cc1ccc(S(=O)(=O)NCC(=O)OCc2cc(=O)oc3cc(C)ccc23)cc1`, the inhibition is -1.73% (inactive).

The values above are taken from PubChem BioAssay AID449762 (Southern Research Specialized Biocontainment Screening …, 2010).
